Experimental data as given in PubChem BioAssay.

Columns and labels:
[1] = target: Tumor necrosis factor receptor superfamily member 10B (Homo sapiens) (UniProt O14763); assay: viability loss of caspase-8 NB7 cells with TRAIL – with/without TRAIL, luminescence panel, confirmation (AID 651596); conditions: NB7 neuroblastoma + caspase-8, TRAIL sensitization, NB7 Caspase-8, with TRAIL, mean of runs, at 10 µM, stronger effect = higher value
[2] = as above; conditions: NB7 neuroblastoma + caspase-8, without TRAIL, NB7 Caspase-8, without TRAIL, mean of runs, at 10 µM

Chain of Tumor necrosis factor receptor superfamily member 10B (Homo sapiens) (O14763 whole entry, looked up): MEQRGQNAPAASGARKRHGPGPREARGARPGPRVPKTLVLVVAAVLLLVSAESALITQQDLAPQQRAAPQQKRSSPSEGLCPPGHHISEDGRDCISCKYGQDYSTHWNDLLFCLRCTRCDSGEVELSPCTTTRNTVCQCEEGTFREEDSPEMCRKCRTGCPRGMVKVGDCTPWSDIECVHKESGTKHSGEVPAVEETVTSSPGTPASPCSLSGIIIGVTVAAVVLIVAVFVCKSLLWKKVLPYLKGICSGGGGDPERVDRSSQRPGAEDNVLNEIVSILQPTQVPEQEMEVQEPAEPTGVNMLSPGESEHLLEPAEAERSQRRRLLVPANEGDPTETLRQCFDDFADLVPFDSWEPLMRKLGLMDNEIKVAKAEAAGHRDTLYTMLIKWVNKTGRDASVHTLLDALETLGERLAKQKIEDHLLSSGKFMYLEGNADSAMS

Structure (SMILES) | activity [1] [%] | activity [2] [%]
O=c1cc(-c2c(F)c(F)c(F)c(F)c2F)oc2ccccc12 | 98.1 | 92.1
CC(C)(C)OC[C@H](NC(=O)c1[nH]cnc1C(=O)Nc1ccccc1F)C(=O)OC(C)(C)C | 55.4 | 59.2
Cc1ccccc1/C(N)=N/OC(=O)/C=C/c1ccccc1 | 98.7 | 97.3
CCN1CCN(Cc2ccc(NC(=O)c3ccc(C)c(NC(=O)c4c[nH]c5cc(C(F)(F)F)ccc5c4=O)c3)cc2C(F)(F)F)CC1 | 98.8 | 98.8
Cc1ccccc1/C=C/c1nc2ccccc2c(=O)[nH]1 | 56.1 | 58.7
CCc1cc2c(COC(=O)c3cc(S(=O)(=O)N4CCOCC4)ccc3F)cc(=O)oc2cc1O | 77.3 | 82.5
CC(C)CC(=O)Nc1nc2c(c(=O)[nH]1)CCCC2 | 69.3 | 66.5
Cc1ccc2c(c1)sc(=NC(=O)c1cccs1)n2C | 91.1 | 90.7
COc1ccc2nc(-c3cccc(N)c3)[nH]c2c1 | 55.8 | 41.4
Cn1c(=O)[nH]c(=O)c2c1nc([N+](=O)[O-])n2Cc1ccccc1 | 60.5 | 96.2
O=c1[nH]c(/C(=N\O)c2ccccc2)no1 | 88.8 | 89.6
CCOc1ccc(C(=O)Nc2nnc(SCC(=O)NCC3CCCO3)s2)cc1 (centres undefined) | 96.1 | 96.3
Cc1nnc(NC(=O)c2nc(S(=O)(=O)Cc3ccccc3)ncc2Cl)s1 | 94.5 | 84.9
O=C(Nc1ccccc1)c1nc[nH]c1C(=O)Nc1ccccc1F | 62 | 62.5
CC(C)c1ccc(NC(=O)CSc2ncccc2C(=O)Oc2cccc([N+](=O)[O-])c2)cc1 | 68.1 | 61.5
COc1ccc2c(=O)c(-c3nc(C)cs3)coc2c1 | 69.9 | 71.6
CN(C)C=Nc1ccc2nc3c(cc2c1)[nH]c1ccccc13 | 76.7 | 76.3
CSc1nnc(NC(=O)c2nc(S(=O)(=O)Cc3ccccc3F)ncc2Cl)s1 | 80.3 | 58.1
Cc1ccc(-c2nn3c(C)nnc3c3ccccc23)cc1S(=O)(=O)NCc1ccccc1 | 48.2 | 51.6
CCOC(=O)C1=CCN(S(=O)(=O)c2ccccc2Cl)C1c1cccc(F)c1 (centres undefined) | -2.9 | 11.8
COc1ccc(Cn2c(SCc3ccccc3C)nc3cc(OC)c(OC)cc3c2=N)cc1 | 72.7 | 90.9
COc1cc(OC)cc(-c2cc3ccc(F)cc3cn2)c1 | 65.9 | 60.2
Cc1ccc(CSc2nc3ncccc3[nH]2)cc1 | 71 | 68.2
CCCc1c(C(=O)N/N=C/C=C/c2ccccc2)nnn1-c1nonc1N | 47.5 | 50.4
O=C(OCc1cccc(C(F)(F)F)c1)c1cc(S(=O)(=O)N2CCOCC2)ccc1F | 36.8 | 21

Structure (SMILES) | activity [1] [%] | activity [2] [%]
COc1ccc(Nc2nc(N)nc(CCl)n2)cc1 | 99.1 | 98.3
CC(C)(C)c1ccc(-c2nnc(N)s2)cc1 | 64.7 | 66.7
CC(=O)Nc1ccc(/C=N/Nc2nc3ccccc3[nH]2)cc1 | 76.2 | 75.5
Oc1cccc(/C=N/Nc2cccc3cccnc23)c1 | 48.6 | 34.2
COc1ccc(/C(N)=N/OC(=O)c2ccc3c(c2)OCO3)cc1OC | 94.2 | 95.1
Cc1ccc(-c2cnc3cc(C)nn3c2)cc1 | 73.9 | 66.8
Cc1cccnc1Nc1nc(-c2ccccn2)cs1 | 38.4 | 63.1
O=C(CCl)Nc1ccc(Oc2cnc3ccccc3n2)cc1 | 97.6 | 98.5
O=C(Cn1ncc(Cl)c(Cl)c1=O)c1ccc(Cl)cc1 | 99.7 | 99.6
COc1ccc(-c2ccc(NC(=O)c3ccco3)cc2)nn1 | 91 | 89.9
O=C(Nc1ccc2[nH]ccc2c1)c1ccccc1 | 81.1 | 75.3
Cc1nc2cc(NC(=O)N3c4ccccc4CC3C)ccc2n1C (centres undefined) | 71.9 | 70.6
CCOC(=O)c1cnc(-n2nc(C)cc2C)nc1N(C)C | 55.4 | 52.1
Cc1ccc(-c2cnn(-c3ccccc3)c2N)cc1 | 78.6 | 77
COc1ccc(/C=N\n2nnc3ccccc32)cc1 | 53.3 | 42.7
CC(=O)CSc1nc2cc3c(cc2cc1C#N)OCCO3 | 49.6 | 35.5
O=C(Nc1ccc(Cl)cc1)/C(=C/c1cccc(O)c1)c1nc2ccccc2s1 | 95.7 | 98.1
Brc1ccc(-c2ccc(/C=N/Nc3nc4ccccc4[nH]3)o2)cc1 | 51.5 | 42.5
CC(C)(C)c1ccc(-c2noc(CCC(=O)N3CCOCC3)n2)cc1 | 66.5 | 64.2
Cc1nnc(NC(=O)c2ccc(S(=O)(=O)C(F)F)cc2)s1 | 43.1 | 42.9
COc1ccc2nc(NC(=O)c3ccccc3F)sc2c1 | 78.1 | 73.8
Cc1ccc2nc(NC(=S)NC(=O)c3ccco3)sc2c1 | 77.9 | 62.9
O=C(Nc1ccc(Cl)c(Cl)c1)Nc1ccccc1C(=O)O | 44.6 | 42.5
Cc1cc(C)nc(Nc2nc(-c3ccccc3)cs2)n1 | 72.5 | 71.3
O=C(Nc1nc2cc3c(cc2s1)OCO3)c1ccco1 | 79.5 | 93.1

Structure (SMILES) | activity [1] [%] | activity [2] [%]
NC(Cc1ccccc1)c1csc(NC(=O)Nc2ccccc2Oc2ccccc2)n1 (centres undefined) | 61.5 | 78.7
Cc1ccc(C(=O)N/C(=C\c2ccc(-c3ccccc3[N+](=O)[O-])o2)C(=O)NCCCN(C)C)cc1 | 18.7 | 31.6
Cc1nnc(NC(=O)c2nc(S(=O)(=O)Cc3ccccc3C)ncc2Cl)s1 | 94.7 | 89.8
COc1ccc2nc(NN=C(C)c3ccccn3)cc(C)c2c1 | 74 | 80.1
O=[N+]([O-])c1c(Nc2ccccc2O)cc(Cl)c2nonc12 | 63.9 | 98.3
COc1ccc(Oc2c(Cl)cnn(-c3ccc(F)cc3)c2=O)cc1 | 98 | 94.2
c1ccc(-c2ccc(-c3nc(-c4ccccn4)no3)cc2)cc1 | 94 | 93.2
Clc1ccccc1CSc1nc2ccncc2[nH]1 | 79 | 79.3
Cc1cccc(N(Cc2ccccc2)C(=O)CCl)c1 | 99 | 99.1
COc1ccc2c(c1OC)C(=O)OC2Nc1nc(-c2ccc(-c3ccccc3)cc2)cs1 (centres undefined) | 47.4 | 49.4
Cc1ccc2nc(NC(=O)c3ccc(-c4nc5ccccc5s4)s3)sc2c1 | 56.8 | 17
Cc1cccc(NC(=O)c2ccc3c(Cl)c4c(nc3c2)CCCC4)n1 | 77.1 | 80
Cc1nc2ccc(-c3nc4cc(N)ccc4o3)cc2[nH]1 | 59.7 | 57.4
CC(=O)c1cc(F)ccc1OCC(=O)Nc1ccc2c(c1)OCO2 | 72.3 | 68.3
CCN1CCN(c2c(Cl)cccc2NC(=O)c2ccc([N+](=O)[O-])o2)CC1 | 52.3 | 61.3
COc1ccc(C(=O)/C=C/Nc2cccc(O)c2)cc1 | 75.9 | 42.4
Cc1ccc(C(=O)N/C(=C\c2ccc(-c3ccccc3[N+](=O)[O-])o2)C(=O)NCCN(C)C)cc1 | 42 | 99.7
CCCCCCN(C(=O)CCl)c1ccccc1 | 98.8 | 99.2
CCOc1ccc2nc(NC(=O)c3ccc(C)o3)sc2c1 | 61.1 | 52.9
O=C(Nc1ccc(N2CCN(Cc3ccccc3F)CC2)cc1)c1ccc([N+](=O)[O-])o1 | 99 | 98.8
CC(C)(C)c1ccc(/C=C/C(=O)NC2=NCCS2)cc1 | 49.7 | 41.9
Cc1ccc(NC(=S)c2nc3ccccc3[nH]2)cc1 | 74.3 | 69.7
Cc1cc(=O)[nH]c2nnc(-c3ccc(Cl)cc3)n12 | 82.2 | 78.6
Cc1ccnc(NC(=O)c2ccc3c(c2)OCO3)c1 | 82.5 | 82.9
Cc1cc(C(=O)Nc2sc3c(c2C#N)CCCC3)no1 | 53 | 52.5

Structure (SMILES) | activity [1] [%] | activity [2] [%]
CCN1CCN(Cc2ccc(NC(=O)c3cc(NC(=O)c4cncc(-c5cccs5)c4)cc(OC)c3)cc2C(F)(F)F)CC1 | 68 | 91.9
COc1ccc(OCC(=O)N/N=C(\C)c2cc3ccccc3o2)cc1 | 62.8 | 70.2
Clc1ccc(OCc2nn3c(C4CCCCC4)nnc3s2)cc1 | 49.8 | 71.2
COc1ccc2nc(-c3ccccn3)ccc2c1 | 82.1 | 77.5
CC(C)c1ccc(C(=O)NC2=NCCS2)cc1 | 63.5 | 67.1
CNc1ncnc(Sc2nc(N)nc3nc[nH]c23)c1[N+](=O)[O-] | 72 | 77.6
O=C(Nc1ccccc1)Nc1ccc(C(=O)N2CCCC2)cc1 | 65.6 | 71.5
COc1cc(/C=C(/C#N)c2nc3ccccc3[nH]2)ccc1OCC(=O)Nc1ccccc1C | 86 | 97.8
CCOc1ccccc1NC(=O)c1nc(S(=O)(=O)Cc2cccc(C)c2)ncc1Cl | 84.6 | 97.2
COc1ccc(-c2cc(C(=O)N3CCCC3)no2)cc1 | 64.9 | 59.8
Cc1cccc(NC(=O)c2onc3c2CCCC3)n1 | 85.6 | 89.4
O=C(NC(=S)N1CCN(c2ccc(C(F)(F)F)cc2[N+](=O)[O-])CC1)c1cccs1 | 60.9 | 62.1
COc1ccc(/C=C/c2nc3ccccc3n2Cc2ccccc2OC)cc1 | 78.5 | 67.7
O=C1c2cccc3c([N+](=O)[O-])ccc(c23)C(=O)N1c1ccccn1 | 91.4 | 99.4
Cc1cccc(-n2ncc3c(NC4CCCCC4)ncnc32)c1 | 66.7 | 54.5
c1ccn2cc(-c3ccc4c(c3)OCCO4)nc2c1 | 89 | 86
O=C(/C=C/NNC(=O)c1ccccc1)c1ccc([N+](=O)[O-])cc1 | 21.4 | 20
CS/C(Nc1cc(Cl)ccc1Cl)=C(/C#N)C(=O)c1ccco1 | 60.1 | 65.6
C=CCn1c2ccccc2c(=O)c2cc(C#CC3(O)CCCCC3)ccc21 | 83.7 | 79.7
Cc1nc(-c2ccc(NC(=O)c3ccccc3)cc2)cs1 | 80.8 | 76.2
O=C(Oc1cccc(/C=N/NC(=O)c2ccccn2)c1)c1ccc([N+](=O)[O-])cc1 | 42.9 | 20.2
CCOc1ccc(Nc2nc(N)nc(CCl)n2)cc1 | 99.5 | 99.3
